# Experimental data from paper PMC5540273 (PLoS ONE, 2017).
# Experiments:
# Conditions in all cases: concentration: 1 μM, replicates: in singlicate; n = 1
# CAMK1 = system: CAMK1
# CAMK2A = system: CAMK2A
# CAMK2B = system: CAMK2B
# CAMK2D = system: CAMK2D
# CAMK2G = system: CAMK2G
# CAMK4 = system: CAMK4
# CAMKK1 = system: CAMKK1
# CAMKK2 = system: CAMKK2
# CASK = system: CASK
# CDC2L1 = system: T1, CDC2L1
# T1 construct: gene CDK11B
# 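Note: KINOMEscan kinase panel screen.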
Structure (SMILES),%Inh (CAMK1),%Inh (CAMK2A),%Inh (CAMK2B),%Inh (CAMK2D),%Inh (CAMK2G),%Inh (CAMK4),%Inh (CAMKK1),%Inh (CAMKK2),%Inh (CASK),%Inh (CDC2L1)
O=C(Nc1n[nH]c2nc(-c3ccccc3O)ccc12)C1CC1 [SB-711880],0%,0%,0%,0%,0%,0%,3%,0%,13%,0%
CN(c1ccc2c(c1)nc(NCc1ccccc1)n2C)c1ccnc(Nc2ccc(CS(C)(=O)=O)cc2)n1.Cl [GW811603],0%,0%,0%,0%,0%,0%,14%,0%,0%,94.2%
CS(=O)(=O)c1cccc(CNc2nc(Nc3ccc4c(c3)CCC(=O)N4)ncc2C(F)(F)F)c1,0%,0%,0%,0%,0%,0%,20%,9%,0%,0%
CC(C)(C)c1ccc(C(=O)Nc2cn3cc(-n4ccnc4)ccc3n2)cc1,32%,18%,0%,0%,12%,0%,6%,7%,8%,3%
O=C(Nc1n[nH]c2nc(-c3ccccc3)ccc12)C1CC1 [SB-708999],3%,0%,0%,100%,17%,0%,6%,13%,14%,0%
Cc1ccc(O)cc1Nc1ccnc2ccc(C(C)(C)C)cc12 [GW856805],45%,7%,10%,18%,22%,0%,3%,26%,25%,12%
O=C(O)C(F)(F)F.O=c1[nH]ccc2nc(N[C@@H]3CCNC3)nc(Nc3ccc4c(c3)S(=O)(=O)CC4)c12 [GSK2181306],82%,59%,23%,55%,52%,98.5%,92.1%,40%,15%,0%
COc1ccc(NC(=O)c2ccoc2)cc1-c1ccc(C(=O)NCC2CC2)cc1 [GW810437],0%,0%,0%,0%,0%,19%,15%,30%,13%,14%
CCNC(=O)/C=C/c1n[nH]c2cc(Sc3ccccc3C(=O)NC)ccc12,7%,0%,0%,17%,27%,0%,10%,33%,40%,10%
Cn1cc(-c2ccc3c(c2)CCN3C(=O)Cc2cc(F)cc(C(F)(F)F)c2)c2c(N)ncnc21 [GSK2635225],5%,0%,0%,0%,12%,0%,0%,8%,2%,5%
CN(c1ccc(NC(=O)N2CCN(CCCN3CCOCC3)CC2)cc1)c1ccnc(Nc2ccc(CS(C)(=O)=O)cc2)n1.Cl [GW830899],0%,0%,0%,1%,0%,0%,19%,0%,0%,2%
Nc1cccc(-c2ccc3c(N)n[nH]c3c2)c1 [GSK2193613],29%,0%,0%,11%,26%,0%,2%,13%,13%,7%
CCn1c(-c2nonc2N)nc2c(-c3ccccc3)ncc(OCCCN)c21.O=C(O)C(F)(F)F.O=C(O)C(F)(F)F [GSK260205],7%,0%,0%,14%,14%,8%,0%,0%,1%,0%
CC(C)NCC(Cc1ccccc1)NC(=O)c1cc(Br)c(-c2ccnc3[nH]ccc23)s1.Cl.Cl (centres unmarked) [GSK1383281],34%,0%,0%,15%,15%,29%,33%,19%,0%,0%
Nc1ncnc2scc(-c3ccc(NC(=O)Cc4cc(F)ccc4F)cc3)c12.O=C(O)C(F)(F)F [SB-731254-M],16%,0%,0%,10%,5%,0%,17%,12%,21%,11%
CNc1nccc(-c2ccc3c(N)n[nH]c3c2)n1 [GSK2206003],24%,14%,31%,33%,33%,0%,10%,13%,21%,10%
Cl.Cl.NC(CNC(=O)c1cc(Br)c(-c2ccnc3[nH]ccc23)s1)c1ccccc1 (centres unmarked) [GSK1322949],42%,45%,39%,38%,48%,0%,8%,29%,38%,0%
